{"source": "PubChem BioAssay AID1347048", "about": "(National Center for Advancing Translational Sciences (NCATS), 2019)", "note": "Hit rate of the full screen: of about 76,000 compounds, about 1,200 (1.6%) were called active. Roughly 4% stayed inconclusive and do not appear here. Shown is part of a subset that was picked to be rich in actives. Unmarked numbers belong to inactive results. The call rests on the fitted dose curve. On the % scale 0 is the no-effect control and ±100 the full control effect; potency means the concentration at half of the fitted maximal effect.", "data": [{"molecular_target": "Atrial natriuretic peptide receptor 1 (Homo sapiens) (UniProt P16066)", "sequence (P16066 whole entry, looked up)": "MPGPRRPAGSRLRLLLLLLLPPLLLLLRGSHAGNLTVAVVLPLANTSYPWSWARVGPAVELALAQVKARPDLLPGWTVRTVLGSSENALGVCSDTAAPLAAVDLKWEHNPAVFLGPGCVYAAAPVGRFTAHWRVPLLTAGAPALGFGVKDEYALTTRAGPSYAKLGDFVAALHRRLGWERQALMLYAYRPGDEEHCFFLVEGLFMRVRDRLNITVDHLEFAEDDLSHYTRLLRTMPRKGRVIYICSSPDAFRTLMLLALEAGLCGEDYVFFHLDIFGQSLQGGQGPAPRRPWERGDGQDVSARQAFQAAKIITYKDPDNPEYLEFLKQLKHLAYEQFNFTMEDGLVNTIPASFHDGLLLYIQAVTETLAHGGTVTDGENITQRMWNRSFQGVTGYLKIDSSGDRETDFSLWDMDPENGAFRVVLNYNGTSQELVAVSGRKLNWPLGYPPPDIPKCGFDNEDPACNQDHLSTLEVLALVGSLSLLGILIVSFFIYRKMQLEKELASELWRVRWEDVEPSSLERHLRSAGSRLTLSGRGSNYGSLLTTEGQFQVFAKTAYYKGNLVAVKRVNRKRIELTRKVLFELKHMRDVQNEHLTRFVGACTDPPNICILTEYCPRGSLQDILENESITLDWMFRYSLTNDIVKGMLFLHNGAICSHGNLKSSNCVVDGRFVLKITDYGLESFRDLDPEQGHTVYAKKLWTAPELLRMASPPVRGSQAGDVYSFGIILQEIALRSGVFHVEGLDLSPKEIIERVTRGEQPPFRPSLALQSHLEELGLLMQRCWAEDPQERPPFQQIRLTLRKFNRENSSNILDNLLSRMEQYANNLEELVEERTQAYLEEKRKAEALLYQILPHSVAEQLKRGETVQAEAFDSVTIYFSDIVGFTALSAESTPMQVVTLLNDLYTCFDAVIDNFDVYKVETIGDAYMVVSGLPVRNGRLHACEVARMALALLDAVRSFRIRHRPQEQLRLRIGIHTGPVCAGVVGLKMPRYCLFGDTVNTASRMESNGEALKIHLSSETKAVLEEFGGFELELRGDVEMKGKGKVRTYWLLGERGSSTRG", "assay": "Natriuretic polypeptide receptor (hNpr1) antagonism - Primary qHTS; further: nearly all actives have a fitted effect of over 60% in size", "conditions": "HEK293 hNpr1 GloSensor cGMP, ANP-stimulated luminescence; series mostly up to 46.3 µM; activity change, negative = inhibition: at the top concentration", "how_it_was_run": "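Compound pre-incubated 30 min at room temperature on GloSensor-loaded HEK293 cells stably carrying hNpr1 and the pGS-40F cGMP biosensor. Stimulation uses hNppA at 0.1 nM final; luminescence is taken at baseline and 20 min post-agonist.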", "values": [{"smiles": "COc1cccc(CC(=O)N2CCCC(c3nc(-c4cccnc4)no3)CCNC(=O)CC2)c1", "note": "(stereo not given)", "activity change, negative = inhibition": "3.71%"}, {"smiles": "COc1ccc(NC(=O)c2ccc3c(c2)N(C(=O)c2ccc(F)cc2)CC3)c(C)c1", "activity change, negative = inhibition": "-7.13%"}, {"smiles": "Fc1ccc(-c2cnc3n[nH]c(-c4ccc5c(c4)OCO5)c3n2)cc1", "activity change, negative = inhibition": "-3.46% [at 70.6 µM]"}, {"smiles": "Oc1ccc(-c2ccc(-c3nc(CCc4ccccc4)no3)cn2)cc1", "activity change, negative = inhibition": "-11.1%"}, {"smiles": "Cc1nn(-c2cccc(Br)c2)c(C)c1[C@@H]1C=C[C@@H](NC(=O)CC2(CC(=O)O)CCCC2)C1", "activity change, negative = inhibition": "-0.402%"}, {"smiles": "Cc1nn(Cc2ccccc2)c(C)c1[C@@H]1C=C[C@@H](NC(=O)NC(C)C)C1", "activity change, negative = inhibition": "-4.73% [at 70.6 µM]"}, {"smiles": "CN(Cc1csc(-c2ccccc2)n1)c1cc(C2CC(O)C2)nc(N)n1", "note": "(stereo not given)", "Potency": "2.51 µM (active)"}, {"smiles": "O=C(c1cccc(F)c1)N1CCCC(CN2CCOCC2)CC1", "note": "(stereo not given)", "activity change, negative = inhibition": "4.23%"}, {"smiles": "O=C(c1cccc(F)c1)N1CCC(CCOc2ccc(F)cc2)C1", "note": "(stereo not given)", "activity change, negative = inhibition": "-28.9%"}, {"smiles": "Cc1nn(-c2ccc(C(C)C)cc2)c(C)c1[C@@H]1C=C[C@@H](NC(=O)CC2(CC(=O)O)CCCC2)C1", "activity change, negative = inhibition": "-1.22%"}, {"smiles": "COc1ccc(-c2noc(CC3CCN(C(=O)Cc4ccc(C)cc4)CC3)n2)cc1", "Potency": "15.8 µM (active)"}, {"smiles": "Cc1ccc2c(c1)nc1n2[C@@H](CNS(=O)(=O)c2ccccc2)COC1", "Potency": "31.6 µM (active)"}, {"smiles": "COc1ccc(NC(=O)N[C@@H]2C=C[C@@H](c3c(C)nn(-c4ccc(C(C)(C)C)cc4)c3C)C2)cc1", "activity change, negative = inhibition": "-18.6%"}, {"smiles": "Cc1nn(Cc2ccccc2)c(C)c1[C@@H]1C=C[C@@H](NC(=O)NC2CCCCC2)C1", "activity change, negative = inhibition": "-22.1% [at 70.6 µM]"}, {"smiles": "COc1ccccc1CNC(=O)CCC[C@@H]1[C@H]2CCCN3CCC[C@@H](CN1C(=O)c1ccccc1)[C@@H]23", "activity change, negative = inhibition": "-2.86%"}, {"smiles": "c1ccc(Nc2cnc3ccc(-n4ccnc4)nn23)cc1", "activity change, negative = inhibition": "-6.68% [at 70.6 µM]"}, {"smiles": "CC1=NS(=O)(=O)N(C)C=C1C(=O)OCc1nc(-c2ccc(C)cc2)no1", "Potency": "10 µM (active)"}, {"smiles": "CCCc1nc(C(=O)N[C@@H]2[C@@H](Cc3ccccc3)[C@H]3OCC[C@@H]23)cs1", "activity change, negative = inhibition": "-2.95%"}, {"smiles": "O=C(Nc1ccc(C(F)(F)F)cc1)N[C@@H]1C[C@H](CO)[C@@H](O)[C@H]1O", "activity change, negative = inhibition": "-3.69% [at 70.6 µM]"}, {"smiles": "Cc1ccc(C2=NC3(CCN(C(=O)c4ccc(C#N)cc4)CC3)ON2)cc1", "activity change, negative = inhibition": "-0.929%"}, {"smiles": "CC(C)CNC(=O)CC(c1ccc(F)cc1F)c1c[nH]c2ccccc12", "note": "(stereo not given)", "activity change, negative = inhibition": "-18.2%"}, {"smiles": "Cc1ccc(NC(=O)Cn2ccn3nc4c(c3c2=O)CC(C)CC4)cc1Cl", "note": "(stereo not given)", "activity change, negative = inhibition": "1.66%"}, {"smiles": "CCCn1cnc2c1CN(S(=O)(=O)Cc1ccccc1)[C@H](C(=O)OC)C2", "activity change, negative = inhibition": "-0.221% [at 70.6 µM]"}, {"smiles": "COc1ccc(CN2C(=O)CO[C@H]3CN(Cc4cccnc4)C[C@H]32)cc1", "activity change, negative = inhibition": "9.88% [at 70.6 µM]"}, {"smiles": "c1ccc(-c2noc(-c3ccccc3OC3CCNC3)n2)cc1", "note": "(stereo not given)", "activity change, negative = inhibition": "-13.3%"}, {"smiles": "CC(C)(C)CC(=O)N1CC[C@H](NC(=O)Nc2ccc(F)cc2F)[C@H]1C(=O)N[C@H](Cc1ccccc1)C(N)=O", "activity change, negative = inhibition": "7.93%"}, {"smiles": "CCCC(C)C(=O)N1CCCN(C)c2ccccc21", "note": "(stereo not given)", "activity change, negative = inhibition": "-13.8%"}, {"smiles": "CN(Cc1ccc(CCN)cc1)Cc1cccc(-n2cccn2)c1", "activity change, negative = inhibition": "5.67%"}, {"smiles": "CCOc1ccccc1C(=O)NCc1nnc2cc(-c3nc(C)no3)ccn12", "activity change, negative = inhibition": "-0.0068%"}, {"smiles": "CCOc1ccc(CC(=O)N2CCC(Cc3nc(-c4cnccn4)no3)CC2)cc1", "activity change, negative = inhibition": "0.667%"}, {"smiles": "COc1ccc(-c2noc([C@@H]3CCCN3C(=O)CCc3ccccc3)n2)cc1", "activity change, negative = inhibition": "-18.3%"}, {"smiles": "CN(C)c1ccc(C(=O)NCc2nnc3cc(-c4nc(C5CC5)no4)ccn23)cc1", "activity change, negative = inhibition": "2.94%"}, {"smiles": "O=C(c1ccccc1)N1CCNc2cnc(Nc3cccc(C(F)(F)F)c3)nc2C1", "Potency": "20 µM (active)"}, {"smiles": "COc1ccc(CNC(=O)c2cccc3c2CCN3C(=O)c2ccc(F)cc2)cc1OC", "Potency": "8.91 µM (active)"}, {"smiles": "CN(C)CCN(C)c1ccc(-c2nc(-c3ccccc3F)no2)cn1", "activity change, negative = inhibition": "5.41%"}, {"smiles": "CC(Cn1cncn1)Nc1nc(-c2ccncc2)nc2c1cnn2C", "note": "(stereo not given)", "activity change, negative = inhibition": "9.2%"}, {"smiles": "O=C(c1ccccc1)N1CCC(C(=O)N2CCC(Cc3nc(-c4ccc(F)cc4)no3)CC2)CC1", "Potency": "11.2 µM (active)"}, {"smiles": "O=C(c1cccc(F)c1)N1CCCC(c2nccn2Cc2cscn2)C1", "note": "(stereo not given)", "activity change, negative = inhibition": "-4.15%"}, {"smiles": "COc1cccc(CN2CCc3c(cc(C(=O)NCCN4CCCCC4)n3C)C2)c1", "activity change, negative = inhibition": "-0.0053%"}, {"smiles": "OCC1(CN2CCCC2)CCN(Cc2cccc(Cn3cccn3)c2)CC1", "activity change, negative = inhibition": "-1.59%"}, {"smiles": "O=C(Nc1ccccc1)c1nc2c(o1)CCN(Cc1cccc(Cl)c1)CC2", "Potency": "11.2 µM (active)"}, {"smiles": "COc1ccc(C(=O)N[C@H]2C[C@@H](c3nc(-c4ccc(OC)cc4)no3)N(C)C2)cc1", "activity change, negative = inhibition": "-3.43% [at 70.6 µM]"}, {"smiles": "COCCN1CCCCCC(O)c2cc(C(=O)Nc3cccc(OC)c3)ccc21", "note": "(stereo not given)", "activity change, negative = inhibition": "-1.45%"}, {"smiles": "Cc1ccc(-c2nnc(C3CN(C(=O)CCc4ccccc4)CC34CCOCC4)o2)cc1", "note": "(stereo not given)", "activity change, negative = inhibition": "-0.877%"}, {"smiles": "Cc1ccc2nc(C3CCCN(Cc4ccc(C#N)cc4)C3)[nH]c(=O)c2c1", "note": "(stereo not given)", "Potency": "14.1 µM (active)"}, {"smiles": "O[C@H]1CC[C@@H](Cc2cc(-c3ccccc3)on2)O[C@@H]1CNCc1ccccc1", "activity change, negative = inhibition": "-16.7% [at 70.6 µM]"}, {"smiles": "COc1ccc(C(=O)N2CCC3(CC2)NC(=O)N(c2ccc(F)cc2)N3)cc1OC", "activity change, negative = inhibition": "0%"}, {"smiles": "Cc1nn(-c2cccc(Br)c2)c(C)c1[C@@H]1C=C[C@@H](NS(=O)(=O)c2ccccc2)C1", "activity change, negative = inhibition": "-20.2%"}, {"smiles": "Cc1ccccc1-n1nc(C)c(CCC(=O)NC(C)C)c1Oc1cccc(F)c1", "activity change, negative = inhibition": "-3.9%"}, {"smiles": "COc1ccc(-c2cn3c(n2)CO[C@@H](CNCc2ccc(F)c(F)c2)C3)cc1", "activity change, negative = inhibition": "-22.7% [at 70.6 µM]"}, {"smiles": "O=C(NCc1nnc2cc(-c3nc(C4CC4)no3)ccn12)c1ccc(F)cc1Cl", "Potency": "7.08 µM (active)"}, {"smiles": "Cc1c[nH]c(CN2CCCC(CCc3ccc(F)cc3F)C2)c(C)c1=O", "note": "(stereo not given)", "Potency": "2.51 µM (active)"}, {"smiles": "CC1Oc2ccc(NC(=O)c3ccc([N+](=O)[O-])cc3)cc2CN(Cc2ccccc2)C1=O", "note": "(stereo not given)", "activity change, negative = inhibition": "-15.2%"}, {"smiles": "Cc1cc(N2CCCC(Cn3cc(Cc4ccccc4)nn3)C2)nc(N)n1", "note": "(stereo not given)", "Potency": "7.94 µM (active)"}, {"smiles": "COc1ccc(C(=O)N2CCC(Cc3nc(-c4cnccn4)no3)CC2)cc1", "activity change, negative = inhibition": "-4.05%"}, {"smiles": "CC1(C)C[C@H](NC(=O)c2ccc(C#N)cc2)[C@@]2(CCC(=O)NCCc3c[nH]c4ccccc34)CC[C@](C)(O)C[C@@H]12", "activity change, negative = inhibition": "1.06%"}, {"smiles": "Cc1noc(C)c1C(=O)N1CCCC(CCc2ccc(F)cc2F)C1", "note": "(stereo not given)", "activity change, negative = inhibition": "-5.53%"}, {"smiles": "Cc1cccc(OCC(=O)N2CCN(c3cc(C(F)(F)F)nc(C)n3)CC2)c1", "activity change, negative = inhibition": "-4.19%"}, {"smiles": "COCC(=O)N1CCCC(c2nc(-c3ccc(C)nn3)no2)C1", "note": "(stereo not given)", "activity change, negative = inhibition": "1.03%"}, {"smiles": "COc1cccn(CC(=O)N(C)Cc2csc(C(C)C)n2)c1=O", "activity change, negative = inhibition": "-4.01%"}]}]}
